# Test results from the supplement of paper PMC8975748.
# Structures can show the parent of a compound that is named as a salt.
# Test system: Saccharomyces cerevisiae BY4741 SeMeCo community
# Assay: z-score of subpopulation abundance vs DMSO median, subpopulation auxotrophic for LUM; higher = larger share of this subpopulation than in DMSO controls
# Settings: 10 µM; 24 h; SM minimal medium; subpopulation (auxotrophy): LUM
# Procedure: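 Fluorescent four-plasmid SeMeCo (self-establishing metabolically cooperating S. cerevisiae BY4741 community; plasmids pH-mRuby2, pL-mWasabi, pU-eCFP, pM-TagRFP657) was grown 24 h in minimal SM medium with each Selleck FDA-approved drug at 10 µM in 384-well plates. Cells were fixed and imaged by high-content confocal microscopy. For each auxotrophic subpopulation (and the prototroph), a z-score gives the deviation from the DMSO vehicle-control population median.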
row,SMILES,z-score of subpopulation abundance
1,O=c1ccc2ccc(OCCCCN3CCN(c4cccc5sccc45)CC3)cc2[nH]1 [Brexpiprazole],1.05
2,O=c1[nH]cnc2c1ncn2[C@@H]1O[C@H](CO)[C@@H](O)[C@H]1O [Isoprinosine],-0.5
3,CCN(Cc1ccncc1)C(=O)C(CO)c1ccccc1 (stereo not given) [Tropicamide],0
4,Oc1cccc(O)c1 [Resorcinol],-0.89
5,"OCc1ccc(Cl)cc1Cl [2,4-dichlorobenzyl alcohol]",-0.03
6,CCn1cc(C(=O)O)c(=O)c2cc(F)c(N3CCNC(C)C3)c(F)c21 (stereo not given) [Lomefloxacin HCl],1.32
7,O=C1OCCN1/N=C/c1ccc([N+](=O)[O-])o1 [Furazolidone],-2.42
8,COC(=O)Nc1nc2cc([S+]([O-])c3ccccc3)ccc2[nH]1 (stereo not given) [Oxfendazole],-0.67
9,COc1cc(N)c(Cl)cc1C(=O)NC1CCN(CCCOc2ccc(F)cc2)CC1OC (stereo not given) [Cisapride],-0.18
10,CCCCCOc1ccc(-c2cc(-c3ccc(C(=O)N[C@H]4C[C@@H](O)[C@@H](O)NC(=O)[C@@H]5[C@@H](O)[C@@H](C)CN5C(=O)[C@H]([C@H](O)CC(N)=O)NC(=O)[C@H]([C@H](O)[C@@H](O)c5ccc(O)c(OS(=O)(=O)O)c5)NC(=O)[C@@H]5C[C@@H](O)CN5C(=O)[C@H]([C@@H](C)O)NC4=O)cc3)no2)cc1 [Micafungin Sodium],4.1
11,C#CCN[C@@H]1CCc2ccccc21 [Rasagiline Mesylate],0.19
12,CC[C@@H]1/C=C(\C)C[C@H](C)C[C@H](OC)[C@H]2O[C@@](O)(C(=O)C(=O)N3CCCC[C@H]3C(=O)O[C@H](/C(C)=C/[C@@H]3CC[C@@H](O)[C@H](OC)C3)[C@H](C)[C@@H](O)CC1=O)[C@H](C)C[C@@H]2OC [Ascomycin (FK520)],2.23
13,CCCCCCCN(CC)CCCC(O)c1ccc(NS(C)(=O)=O)cc1 (stereo not given) [Ibutilide Fumarate],0.19
14,CCCCCCCCCC(=O)NC1C(Oc2c3cc4cc2Oc2ccc(cc2Cl)C(OC2OC(CO)C(O)C(O)C2NC(C)=O)C2NC(=O)C(NC(=O)C4NC(=O)C4NC(=O)C(Cc5ccc(c(Cl)c5)O3)NC(=O)C(N)c3ccc(O)c(c3)Oc3cc(O)cc4c3)c3ccc(O)c(c3)-c3c(OC4OC(CO)C(O)C(O)C4O)cc(O)cc3C(C(=O)O)NC2=O)OC(CO)C(O)C1O (stereo not given) [Teicoplanin],0.85
15,COc1ccnc(C[S+]([O-])c2nc3cc(-n4cccc4)ccc3[nH]2)c1C (stereo not given) [Ilaprazole sodium],0.43
16,Cc1c(C)c2c(c(C)c1O)CCC(C)(CCCC(C)CCCC(C)CCCC(C)C)O2 (stereo not given) [Vitamin E],-0.41
17,NCc1ccccc1CC(=O)N[C@@H]1C(=O)N2C(C(=O)O)=C(CSc3nnnn3CC(=O)O)CS[C@H]12 [Ceforanide],2.06
18,Cc1ccc(Sc2ccccc2N2CCNCC2)c(C)c1,-0.73
19,C=C[C@H]1CN2CC[C@H]1C[C@@H]2[C@@H](O)c1ccnc2ccc(OC)cc12 [Quinidine sulfate],1.53
20,Nc1ccc(S(=O)(=O)Nc2nccs2)cc1 [Sulfathiazole],0.11

row,SMILES,z-score of subpopulation abundance
1,C[C@@H](c1nc(-c2ccc(C#N)cc2)cs1)[C@](O)(Cn1cncn1)c1cc(F)ccc1F [Isavuconazole],7.48
2,CC1=C(C(=O)O)N2C(=O)[C@@H](NC(=O)[C@H](N)c3ccccc3)[C@H]2SC1 [Cephalexin],-0.42
3,C#C[C@]1(O)CC[C@H]2[C@@H]3CCC4=CCCC[C@@H]4[C@H]3CC[C@@]21C [Lynestrenol],-0.41
4,N=C(N)NC(=O)c1nc(Cl)c(N)nc1N [Amiloride HCl],0.19
5,CCCCCCCCCC(=O)N[C@@H](Cc1c[nH]c2ccccc12)C(=O)N[C@H](CC(N)=O)C(=O)N[C@@H](CC(=O)O)C(=O)N[C@@H]1C(=O)NCC(=O)N[C@@H](CCCN)C(=O)N[C@@H](CC(=O)O)C(=O)N[C@H](C)C(=O)N[C@@H](CC(=O)O)C(=O)NCC(=O)N[C@H](CO)C(=O)N[C@@H]([C@H](C)CC(=O)O)C(=O)N[C@@H](CC(=O)c2ccccc2N)C(=O)O[C@@H]1C [Daptomycin],1.02
6,CCOc1cc(NC(C)=O)ccc1C(=O)OC [Ethopabate],0.24
7,CO[C@H]1C[C@@H]2CC[C@@H](C)[C@@](O)(O2)C(=O)C(=O)N2CCCC[C@H]2C(=O)O[C@H]([C@H](C)C[C@@H]2CC[C@H](n3cnnn3)[C@H](OC)C2)CC(=O)[C@H](C)/C=C(\C)[C@@H](O)[C@@H](OC)C(=O)[C@H](C)C[C@H](C)/C=C/C=C/C=C/1C [Zotarolimus(ABT-578)],5.72
8,NC(=O)N1c2ccccc2C=Cc2ccccc21 [Carbamazepine],0.24
9,CC(C)[C@H](N)C(=O)OCCOCn1cnc2c(=O)nc(N)[nH]c21 [Valaciclovir HCl],-0.29
10,CC1(C)[C@H](C(=O)O)N2C(=O)C[C@H]2S1(=O)=O [Sulbactam sodium],0.21
11,CCOC(=O)C1=C(C)NC(C)=C(C(=O)OCC)C1c1ccccc1/C=C/C(=O)OC(C)(C)C [Lacidipine],-1.16
12,Cc1cc(-n2c(=O)[nH]c(=O)n(C)c2=O)ccc1Oc1ccc(SC(F)(F)F)cc1 [Toltrazuril],-0.13
13,CN[C@@H]1[C@@H](O)[C@@H](O[C@@H]2[C@@H](O)[C@H](O[C@H]3O[C@H](CN)[C@@H](O)[C@H](O)[C@H]3O)[C@@H](N)C[C@H]2NC(=O)[C@@H](O)CN)OC[C@]1(C)O [Isepamicin Sulphate],0.03
14,CC(=O)OC(C)C[N+](C)(C)C (stereo not given) [Methacholine chloride],0.92
15,CCC[C@@H]1C[C@@H](C(=O)N[C@@H]([C@H]2O[C@H](SC)[C@H](OP(=O)(O)O)[C@@H](O)[C@H]2O)[C@H](C)Cl)N(C)C1 [Clindamycin Phosphate],-0.05
16,CC[C@@]1(O)C(=O)OCc2c1cc1n(c2=O)Cc2cc3cc(O)ccc3nc2-1 [Hydroxy Camptothecine],-1.35
17,CC(C)C(=O)Oc1ccc(CO)cc1[C@H](CCN(C(C)C)C(C)C)c1ccccc1 [Fesoterodine Fumarate],-0.22
18,O=C1NC(=O)C(c2ccccc2)(c2ccccc2)N1 [Phenytoin],0.38
19,CC1=Nc2ccc(Cl)cc2S(=O)(=O)N1 [Diazoxide],-0.9
20,Cc1onc(-c2ccccc2)c1C(=O)N[C@@H]1C(=O)N2[C@@H]1SC(C)(C)[C@@H]2C(=O)O [Oxacillin sodium monohydrate],0.47
